The values below come from PubChem BioAssay AID1259422 (The Scripps Research Institute Molecular Screening Center, 2018).

Out of some 640,000 compounds screened, about 9,300 (1.5%) were called active. No stated cut-off is given here; in the data, active means inhibition above about 32%; inactive means the rest. The full list was thinned out, with actives kept by preference.

The nature of this assay: TEAD-YAP interaction inhibition, primary screen, TEAD-YAP interaction inhibitor project, luminescence, HEK-TIYL cells (AID 1259422).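 Further: 0% = median of test compound wells and 100% = reference inhibitor wells.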 The conditions noted are these: TEAD-Gal4/YAP UAS-luciferase luminescence, at 9.12 µM, active compounds read high.
The inhibition is the drop in the measured response relative to a control, in per cent. With `CCN(CC)C(=O)c1sc(NC(=O)c2cccc(OC)c2)c(C(=O)OC(C)C)c1C`, the inhibition is 7.6% (inactive). Turning to `CC(NC(=O)CSCc1ccccc1Cl)c1ccccc1` (stereo not drawn), the inhibition is -4.44% (inactive). For `c1ccc2c(-c3nc(NC4CC4)c4ncn(-c5ccsc5)c4n3)csc2c1` the value was 13.5% (inactive). For `C=CCn1c(SCC(=O)N2CCCCCC2)nc2scc(-c3ccc(C)o3)c2c1=O` the value was -7.67% (inactive). `O=S(=O)(c1ccc(Br)c2ccccc12)N1CCN(Cc2ccccc2)CC1`: the inhibition is 14.9% (inactive). `Cc1ccc2cccc(SCC(=O)Nc3ccc(Br)cc3)c2n1`: the inhibition was 17.4% (inactive). Consider `c1ccc(Oc2ccc(Nc3nc(Nc4ccccn4)nc4c3ncn4-c3ccsc3)cc2)cc1`, for which the inhibition is 2.53% (inactive). Consider `CC(=O)Oc1cc(C(=O)Nc2cccc(C#N)c2)cc(C(=O)Nc2cccc(C#N)c2)c1`, for which the inhibition is -1.56% (inactive).

Regarding `O=C(Nc1ccccc1Br)c1ccc(Cl)c([N+](=O)[O-])c1`, the inhibition is -1.84% (inactive). `O=C(c1ccco1)N1CCN(c2nccn3c(-c4cccc(O)c4)cnc23)CC1`: the inhibition is -3.76% (inactive). As for `O=C(CCc1nnc(-c2ccccc2)o1)NCCc1ccccc1Cl`, the inhibition was -37.1% (inactive). On to `c1ccc(-c2ncn[nH]2)c(Nc2ccnc(Nc3ccc(N4CCOCC4)cc3)c2)c1`, for which the inhibition is 44% (active). On to `Clc1ccc(CN2CCC[C@H]2c2nc3ccc(-c4ccncc4)cc3[nH]2)cc1`, for which the inhibition is -0.35% (inactive). As for `Cc1ccc(C2=CC(c3ccccc3F)n3nnnc3N2)cc1` (stereo not drawn), the inhibition is -31.7% (inactive). For `c1nc(Nc2ccc(N3CCOCC3)cc2)cc(N2CCOCC2)n1`, the inhibition was 2.49% (inactive). For `N#Cc1ccccc1S(=O)(=O)Nc1ccc(Cl)cc1` the value was 7.64% (inactive); for `FC(F)(F)c1cccc(-c2ccc(/C=N/Nc3nn[nH]n3)o2)c1`, 4.88% (inactive). For `CCOc1ccc(C2C(C(=O)NC)=C(C)Nc3nc4ccccc4n32)cc1OC` (stereo not drawn) the value was -6.37% (inactive); for `CC(C)C(=O)NCC1CCC2(CCN(Cc3nc(-c4ccccc4)cs3)CC2)O1` (stereo not drawn), 96.7% (active). In the case of `COC(=O)CCNc1ccc2c(c1)OCCO2`, the inhibition is 33.2% (active).

`Cc1ccc2oc(=O)c3cnn(CC(=O)N4CCN(c5cccc(Cl)c5)CC4)c3c2c1`: the inhibition was 0.74% (inactive). For `CNC(=O)c1cc(F)ccc1Nc1cc(Nc2ccc(NC(C)=O)cn2)ncc1C(F)(F)F` the value was 84.8% (active); for `CC(=O)Nc1cccc(C(=O)N/N=C/c2c(O)ccc3ccccc23)c1`, 14.8% (inactive).

On to `Cc1cc(C)nc(NC(N)=NCCC(C)C)n1`, for which the inhibition was 6.21% (inactive). Consider `CN1C(=O)C(O)=C(c2ccccc2)S1(=O)=O`, for which the inhibition was 5.68% (inactive). For `COc1ccc(-c2noc(CN(Cc3ccccc3)CC3CC3)n2)c(OC)c1OC` the value was -11.8% (inactive); for `c1ccc(Oc2ccc(-c3cnn4c(NCCCN5CCOCC5)ccnc34)cc2)cc1`, 42% (active); for `CCCn1c(NCCO)nc2c1c(=O)n(C)c(=O)n2C`, 15.2% (inactive). Regarding `CCOC(=O)c1cnc2c(Cl)c(Cl)ccc2c1NCCN(C)C`, the inhibition was -5.54% (inactive).

`COCc1cc(C(C)=O)ccc1OCC(=O)c1cc(C)n(-c2ccc(F)cc2)c1C`: the inhibition was -1.2% (inactive). For the compound `O=C(NCc1nc(-c2ccccc2)no1)c1ccccc1I`, the inhibition was 7.97% (inactive). As for `CCOC(=O)C1=CN(Cc2ccc(F)cc2)C=C(C(=O)OCC)C1c1ccc(Cl)cc1`, the inhibition was 1.74% (inactive). As for `Fc1cnc(Nc2ccc(Cn3ccnc3)cc2)nc1-c1cccc(N2CCOCC2)c1`, the inhibition was 84.8% (active).

In the case of `NC1=NC(=O)/C(=C\c2ccc3ncccc3c2)S1`, the inhibition was 52.6% (active). `CC(=O)CN1C(=O)c2ccccc2S1(=O)=O`: the inhibition was -8.06% (inactive). As to `CCc1ccccc1NC(=O)c1cc2ccccc2oc1=O`, the inhibition is -2.07% (inactive).

`OCCNc1ncnc2c1cnn2-c1ccccc1`: the inhibition is -28.4% (inactive). For `COCCN(C(=O)CN1C(=O)c2ccccc2C1=O)C1(C(=O)Nc2ccccc2)CCCC1` the value was 4.63% (inactive); for `COC(=O)c1cc(NC(=O)Nc2cc(Cl)ccc2OC)cc(C(=O)OC)c1`, 0.04% (inactive); for `Ic1ccc2ncnc(NCc3ccco3)c2c1`, 15.7% (inactive). With `CCOc1cc(Br)c([N+](=O)[O-])cc1OCC`, the inhibition was -4.81% (inactive).

For the compound `C=CCn1c(SCC(=O)N2CCOCC2)nc2scc(-c3ccccc3Cl)c2c1=O`, the inhibition is 49.9% (active). Consider `Cc1ncc(-c2ccc(F)cc2)c(C2CCCN(CCO)C2)n1` (stereo not drawn), for which the inhibition was -9.4% (inactive). For `CN1CCN(c2ccc(NC(=O)c3cc(Br)cc(Br)c3O)cc2Cl)CC1`, the inhibition was 68% (active). For `COc1ccc(-c2csc(N3CCC(C)CC3)n2)cc1`, the inhibition is -61.1% (inactive).

For the compound `CCOC(=O)c1ccc2nc(C34CC5CC(CC(C5)C3)C4)ccc2c1`, the inhibition is 46.2% (active). Take `O=C(NCCc1ccccc1)c1ccc(OC2CCN(C(=O)C3CCCO3)CC2)cc1` (stereo not drawn): the inhibition was 40.4% (active). For the compound `COc1ccc(-c2cnnc(N(C)Cc3cnn(C)c3)n2)cc1`, the inhibition was 36.4% (active). Take `O=C(NC1CCCC1)c1ccc(N2CCC(NCCc3ccco3)CC2)cc1`: the inhibition was -1.18% (inactive). `CCOC(=O)c1c(NC(=S)NC(=O)c2ccccc2)sc2c1CC(C)(CC)OC2` (stereo not drawn): the inhibition was 8.08% (inactive). For `Cc1c(/C=N/NC(N)=S)c2ccccc2n1C` the value was -7.34% (inactive). On to `Oc1ccc(CCNc2nc(NCCN3CCOCC3)nc3c2ncn3-c2ccsc2)cc1`, for which the inhibition was 34.3% (active). For `C/C(CC(=O)NC1CCCC1)=N\NC(=O)COc1cccc(C)c1`, the inhibition is -8.3% (inactive). As for `COc1cc(N2CCOCC2)ccc1Nc1cc(Nc2ccccc2-n2cccn2)c(C(F)(F)F)cn1`, the inhibition was -8.57% (inactive).

As to `CCOc1cc2c(cc1OCC)C(c1cc(OC)ccc1OC)NCC2` (stereo not drawn), the inhibition is 6.48% (inactive). For `c1ccc(CNc2nc(N3CCN(c4ccccn4)CC3)nc3c2ncn3-c2ccsc2)cc1` the value was -1.71% (inactive).

For the compound `COC(=O)c1ccc2c(c1)C(=O)/C(=C\c1ccccc1O)O2`, the inhibition is -31.1% (inactive).

For `N#Cc1ccc(OCC(=O)Nc2ccc3c(c2)C(=O)c2ccccc2C3=O)cc1`, the inhibition is -21.1% (inactive).

As to `CC(=O)Oc1ccc2occ(C(=O)c3cc4ccccc4o3)c2c1`, the inhibition is 53.6% (active).

With `CC(C)(C)C(=O)Nc1ccc(-c2csc(N)n2)cc1`, the inhibition was -22.9% (inactive). Turning to `CCOC(=O)c1c(-c2cccc3ccccc23)csc1NC(=O)/C=C/C(=O)O`, the inhibition is 33.5% (active).

For the compound `COc1ccc(-c2noc(CCC(=O)N(C)C)n2)cc1`, the inhibition is -26.2% (inactive). As for `CCOC(=O)C1=C(C)N(c2ccc(C)c(C)c2)C(=O)/C1=C\c1cccs1`, the inhibition is 3.05% (inactive).

For `Fc1ccc(Nc2ncnc3ccc(I)cc23)cc1`, the inhibition is 25.1% (inactive). Consider `Cc1ccc(S(=O)(=O)Nc2ccccc2C(=O)NN)cc1`, for which the inhibition was 12.8% (inactive).

With `COc1ccc(N2Cc3cccc(C(=O)NCC(OC)OC)c3C2=O)cc1`, the inhibition is -8.73% (inactive).

As to `CCN(CC)c1ccc2cc(-c3nc4ccc(Cl)cc4[nH]3)c(=O)oc2c1`, the inhibition was 25.2% (inactive).

In the case of `Cc1ncsc1C(=O)N1CCC(c2c(S(C)(=O)=O)cnc3ncnn23)CC1`, the inhibition is 11.5% (inactive). With `Fc1ccccc1CSc1nc(NCC2CCCO2)c2ccccc2n1` (stereo not drawn), the inhibition was 0% (inactive). Turning to `CC1CN(c2nc3c(c(=O)[nH]2)CCN(c2cnccn2)C3)CC(C)O1` (stereo not drawn), the inhibition was 9.31% (inactive). As to `CCCOC(=O)c1[nH]c2c(c1C)C(=O)CC(c1cccs1)C2` (stereo not drawn), the inhibition was 54.8% (active). For the compound `Cc1sc2nc3n(c(=O)c2c1C)N=C(c1cccs1)CS3`, the inhibition is 50.3% (active). For `O=c1oc2cc(Cl)ccc2n1C(c1ccccc1)(c1ccccc1)c1ccccc1` the value was -6.71% (inactive); for `c1ccc2c(c1)OCC(c1nc3ccc(-c4ccncc4)cc3[nH]1)O2` (stereo not drawn), -24.1% (inactive). For the compound `CCOc1cc(/C=C2/N=C(c3ccc(Cl)cc3)OC2=O)ccc1OCc1ccc(Cl)cc1`, the inhibition is -7.55% (inactive). For `CC(Oc1ccccc1)c1nc(-c2ccccn2)no1` (stereo not drawn) the value was -32.3% (inactive); for `CCn1nc(C)c(CN2CCOc3ccc(C(O)c4cccnc4)cc3C2)c1C` (stereo not drawn), 36.6% (active). For the compound `O=C(Nc1nc(-c2ccc3ccccc3c2)cs1)c1cc(-c2ccc(Br)cc2)nc2ccccc12`, the inhibition was -0.33% (inactive). As to `Cc1ccc(NC(=O)/N=C/c2sc(=O)[nH]c2O)cc1`, the inhibition is -3.99% (inactive).

As for `COc1ccc2nc(NC(=O)CSc3nnnn3-c3ccccc3)sc2c1`, the inhibition was 8.33% (inactive). Regarding `O=C1CCCC2=C1C(c1ccc(Cl)cc1)Nc1ccc(C(=O)c3ccccc3)cc1N2` (stereo not drawn), the inhibition was 13.4% (inactive). For the compound `CC(NS(=O)(=O)c1cc(Cl)ccc1Cl)C(=O)Nc1ccc2c(c1)OCCO2` (stereo not drawn), the inhibition was -9.66% (inactive). As to `COc1cc(/C=N/NC(=O)c2cccs2)cc(OC)c1OC`, the inhibition is -55.4% (inactive). As for `Cc1noc(C)c1-c1nc(NC2CC2)c2ncn(-c3ccsc3)c2n1`, the inhibition was 41.4% (active). On to `Cc1ccsc1/C=N/NS(=O)(=O)c1ccc(Br)cc1`, for which the inhibition is -2.4% (inactive). For the compound `COc1ccccc1Cn1c(SCC(=O)Nc2ccc(N(C)C)cc2)nc2ccccc2c1=O`, the inhibition was -7.65% (inactive). In the case of `Cc1ccc(C)c(C(=O)NCc2nc(-c3ccccc3)no2)c1`, the inhibition is 9.38% (inactive). Regarding `O=C(Nc1ccc(-c2nc3ccccc3o2)cc1)c1ccc(Oc2ccccc2)cc1`, the inhibition was -4.71% (inactive). For `COc1cc(OC)cc(-n2nc(C(=O)N3CCN(c4cccc(Cl)c4)CC3)c3ccccc3c2=O)c1` the value was 9.86% (inactive); for `COc1ccc(C(=O)N2CCC[C@@H]2[C@@H](O)c2cccs2)cc1Cn1cccn1`, -11.1% (inactive); for `COc1cc(Nc2nccn3c(-c4cccc(NC(C)=O)c4)cnc23)cc(OC)c1OC`, 51.5% (active). For the compound `Cc1nc(CC(=O)N2CCC(N3CCC(C(=O)N4CCOCC4)CC3)CC2)cs1`, the inhibition is -4.91% (inactive).

As to `OCCNc1nc(Nc2ccc(N3CCOCC3)cc2)nc2c1ncn2-c1ccccc1`, the inhibition was 28.7% (inactive).
